Out of some 2,100 compounds screened, about 770 (37%) were called active. This is one part of the list. Unmarked numbers belong to inactive results.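 How the source made its calls: active means by-eye trace score of 1 for enhancers or -1 for inhibitors, so actives lie on both sides (some results past the limit were not filed as active); inactive means score 0, or 3 fluorescent, or 4 baseline rise.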
target: G protein-activated inward rectifier potassium channel 2 (Homo sapiens) + G protein-activated inward rectifier potassium channel 1 (Homo sapiens) (UniProt P48051+P48549); assay: GIRK1/2 thallium flux modulators, retest, confirmation, cell-based, HEK293 rmGlu8/hGIRK1/2, FluoZin-2 (AID 623911); conditions: HEK293 rmGlu8/hGIRK1/2, thallium flux FluoZin-2; actives lie on both sides; glutamate co-added at its EC20 level
Sequence (P48051 whole entry, looked up): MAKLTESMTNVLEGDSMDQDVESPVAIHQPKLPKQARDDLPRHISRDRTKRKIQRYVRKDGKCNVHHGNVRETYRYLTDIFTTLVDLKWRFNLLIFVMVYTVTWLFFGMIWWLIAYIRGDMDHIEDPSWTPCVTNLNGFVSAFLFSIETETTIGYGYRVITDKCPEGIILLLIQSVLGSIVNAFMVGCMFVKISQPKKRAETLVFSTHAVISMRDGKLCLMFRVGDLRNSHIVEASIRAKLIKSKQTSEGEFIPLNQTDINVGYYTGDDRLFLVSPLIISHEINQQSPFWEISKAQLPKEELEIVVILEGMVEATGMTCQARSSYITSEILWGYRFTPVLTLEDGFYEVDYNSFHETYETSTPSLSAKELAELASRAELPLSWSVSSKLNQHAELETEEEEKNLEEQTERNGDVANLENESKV
Sequence (P48549 whole entry, looked up): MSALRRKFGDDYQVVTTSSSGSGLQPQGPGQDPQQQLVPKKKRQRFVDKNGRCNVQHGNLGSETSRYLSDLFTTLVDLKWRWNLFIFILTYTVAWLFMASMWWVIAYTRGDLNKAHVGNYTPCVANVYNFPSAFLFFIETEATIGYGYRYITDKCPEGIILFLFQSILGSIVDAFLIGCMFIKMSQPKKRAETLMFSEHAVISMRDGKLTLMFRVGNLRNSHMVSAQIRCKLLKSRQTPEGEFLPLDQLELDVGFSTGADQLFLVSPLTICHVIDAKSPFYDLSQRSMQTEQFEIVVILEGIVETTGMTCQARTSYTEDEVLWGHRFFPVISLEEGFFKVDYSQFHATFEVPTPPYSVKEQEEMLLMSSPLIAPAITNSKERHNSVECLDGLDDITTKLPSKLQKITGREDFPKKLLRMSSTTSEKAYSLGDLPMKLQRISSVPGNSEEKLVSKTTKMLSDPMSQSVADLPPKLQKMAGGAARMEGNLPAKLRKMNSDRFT

Row | SMILES | manual score
1 | CCN(CC)CCN1C(=O)c2oc3ccccc3c(=O)c2C1c1ccc(C)cc1 (stereo not given) | 0
2 | O=C(O)CC/C(=C\c1cc([N+](=O)[O-])ccc1Cl)c1nc2ccccc2s1 | -0.5
3 | CC(O)c1nc2ccccc2n1C1CCCCC1 (stereo not given) | 0
4 | C=CCNC(=S)Nc1sc2c(c1C(=O)OCC)CC(C(C)C)OC2 (stereo not given) | 1 (active)
5 | COc1cccc(NC(=O)NCCCSC2CCCCC2)c1 | 1 (active)
6 | COC(=O)[C@H](Cc1ccccc1)NC(=O)NCCC1=CCCCC1 | 1 (active)
7 | COc1ccc(OC)c(C2C(C(=O)c3cc4ccccc4o3)=C(O)C(=O)N2c2cc(C)on2)c1 (stereo not given) | 0
8 | CCCn1c(SCc2nc3sc(C)c(C)c3c(=O)[nH]2)nc2ccccc2c1=O | 0
9 | CC(Oc1ccc2ccccc2c1)C(=O)NNC(=S)NC(=O)c1ccco1 (stereo not given) | 1 (active)
10 | COc1cccc(CNc2nc3ccccc3n2CCN2CCCCC2)c1OC | -1 (active)
11 | CC1=C(n2nnc3ccccc32)C(c2ccccc2)C(C#N)=C(N)O1 (stereo not given) | 0
12 | C=CCN(CC=C)C(=S)NC(=O)/C=C/c1ccc(C)cc1 | 1 (active)
13 | O=C(Nc1cccc(Cl)c1)Nc1nccs1 | 1 (active)
14 | Cc1c(C(=O)O)c(=S)sn1CCOc1ccccc1 | 0
15 | COc1ccccc1Nc1ccc(Nc2ccccc2OC)nn1 | 1 (active)
16 | CCOc1ccc(NC(=O)Cn2nnc(-c3ccccc3F)n2)cc1 | 0
17 | CCOC(=O)C1CCCN(c2ncnc3c2oc2ccccc23)C1 (stereo not given) | -1 (active)
18 | CC(Cc1cccs1)NC(=O)Nc1ccc(Cl)cc1 (stereo not given) | 0.5
19 | O=c1c2c(nc3c(-c4ccc(Cl)cc4)c[nH]n13)CCCC2 | 0
20 | CCOC(=O)CN(C(=O)CSc1nnc(Cc2ccccc2)n1-c1ccc(C)cc1)c1ccccc1 | -1 (active)
21 | O=C1C(Cl)=C(N2CCOCC2)C(=O)N1c1cccc(Cl)c1 | 0
22 | CCOc1ccc(-c2nnc(NC(=O)CCCOc3cccc(C)c3)o2)cc1 | 0

Row | SMILES | manual score
23 | CCCCNC(=S)NC(=O)c1ccc([N+](=O)[O-])cc1 | 1 (active)
24 | O=C1Nc2ccccc2C12OCC1(CO2)COC2(OC1)C(=O)Nc1ccccc12 (stereo not given) | 0
25 | CCc1cccc(CC)c1-n1c(SCC(=O)N2CCc3ccccc3C2)nnc1-c1cccnc1 | -1 (active)
26 | O=C(NC(=S)Nc1nc2ccccc2s1)c1cccs1 | 0.5
27 | Cc1ccc(C(=O)NNc2nc3ccccc3nc2C(F)(F)F)cc1 | 1 (active)
28 | Cc1cccc(C(=O)NC(=S)NNC(=O)c2cccs2)c1 | 1 (active)
29 | CCOC(=O)C1CCN(C(=O)NC23CC4CC(CC(C4)C2)C3)CC1 | 0
30 | COc1ccc(NC(=O)Nc2ccccc2C(=O)N2CCCC2)cc1 | 1 (active)
31 | CN(C1CCCCC1)S(=O)(=O)c1ccc(NC(=S)NC(=O)c2cccs2)cc1 | 0
32 | Cc1nc(/N=C(\N)NC(=O)c2ccccc2)nc2ccccc12 | 0
33 | O=[n+]1c2c(n([O-])c3cc(F)c(N4CCCC4)cc31)CCC2 | 3
34 | Fc1cccc2sc(Nc3nnc(-c4ccccc4)o3)nc12 | 1 (active)
35 | Cc1ccc(C)c(NC(=S)c2nc3ccccc3s2)c1 | 0
36 | CC/C(=N\NC(=S)Nc1cc(C)ccc1C)c1ccc(OC(F)F)cc1 | 0
37 | O=C(CSCCO)Nc1ccccc1 | 0
38 | CCOC(=O)C1CCN(C(=O)N(C)C)CC1 | 0
39 | Cc1ccc2oc(-c3cccc(NC(=S)NC(=O)c4cccs4)c3)nc2c1 | 0
40 | CC1(C)Cc2c(sc3[nH]c(=S)n(Cc4ccccc4)c(=O)c23)CO1 | 1 (active)
41 | CC(C)NC(=O)/C(=C/c1ccco1)c1ccccc1 | 0
42 | COc1ccccc1C(=O)NNC(=S)NC(=O)c1ccco1 | 1 (active)
43 | Cc1cccc(NC(=S)N/C(=N/S(=O)(=O)c2ccccc2)c2ccccc2)c1 | 1 (active)
44 | C=CCOn1c(=O)c(-c2cccs2)[n+]([O-])c2ccccc21 | 3

Row | SMILES | manual score
45 | Cc1ccc(N=Cc2cc3c(cc2O)OC(N)=C(C#N)C3c2ccccc2)cc1 (stereo not given) | 0
46 | CNC(=S)N/N=C/c1ccc(C(C)C)cc1 | 0
47 | CCOC(=O)c1c(-c2ccccc2)csc1NC(=S)NC | 1 (active)
48 | Cc1ccc(C2CC2c2n[nH]c(=S)n2-c2ccc(Cl)cc2)cc1 (stereo not given) | 0
49 | CCN(C(=O)COc1cc(=O)n(CC)c2ccccc12)c1cc(Cl)ccc1OC | -0.5
50 | CC1CCCN(S(=O)(=O)c2ccc(C(=O)Nc3nnc(-c4ccccc4Cl)o3)cc2)C1 (stereo not given) | 1 (active)
51 | CC(C)Sc1nc2c(c(=O)[nH]1)C(c1cccs1)C1=C(CC(C)(C)CC1=O)N2 (stereo not given) | -1 (active)
52 | CN=C1SC(C(=O)O)CC(=O)N1C (stereo not given) | 0
53 | COc1ccc(C(=O)Nc2ccccc2)cc1S(=O)(=O)Nc1cc(C)on1 | 0
54 | Cc1[nH]n(-c2ccccc2)c(=O)c1N=Nc1nccs1 | 1 (active)
55 | COC(=O)CSc1nnc(SCc2ccc(OC)cc2)s1 | 0
56 | Cc1cccc(CSc2cccc3cccnc23)c1 | 0
57 | CCOC(=O)C1=C(CC)Nc2ccccc2N=C1NC(=O)Nc1ccc(Cl)c(Cl)c1 | 1 (active)
58 | Cc1cccc(C(=O)NC(=S)NNC(=O)c2ccc(Cl)cc2)c1 | 1 (active)
59 | CCn1c(=S)[nH]c2nc3c(cc2c1=O)CCCC3 | 1 (active)
60 | CCCn1c(SC(C(=O)Nc2cc(C)ccc2OC)c2ccccc2)nc2ccccc2c1=O (stereo not given) | 0
61 | Cc1oc(-c2cccc(Cl)c2)nc1CN1CCC(C(=O)NCc2ccco2)CC1 | -1 (active)
62 | Cc1ccccc1CNS(=O)(=O)c1ccc2c(c1)OCCO2 | -1 (active)
63 | Oc1ccccc1CNc1ccc(Br)cn1 | 0
64 | CCOc1ccc(-c2nc(-c3cccnc3)no2)cc1OCC | 0
65 | COc1ccc(-n2c(=O)[nH]cc(C(=O)Nc3ccc(NC(C)=O)cc3)c2=O)cc1 | 0
66 | Cc1ccc(OCC(=O)N/N=C\c2ccc(-c3cccc(C(=O)O)c3)o2)c(C)c1 | 0

Row | SMILES | manual score
67 | COc1ccc(Cn2c(=S)[nH]c3ccsc3c2=O)cc1 | 1 (active)
68 | C=CCNC(=S)Nc1sc2c(c1C(=O)OCC)CC(C)(CC)OC2 (stereo not given) | 1 (active)
69 | O=c1[nH]c(CS(=O)(=O)c2ccccc2)nc2ccccc12 | 0
70 | COc1ccc(C(=O)Nc2ccc(Oc3ncnc4sc(-c5ccccc5)cc34)cc2)cc1OC | 0
71 | COc1ccc(Nc2nc(N)nc(CSc3nnc(C)s3)n2)cc1 | 0
72 | Cc1cc(-c2n[nH]c(=S)n2/N=C/c2ccc(Br)s2)n[nH]1 | 0
73 | O=C(NCCSc1c[nH]c2ccccc12)c1ccco1 | 0
74 | O=c1c2cc(Cl)ccc2[nH]c(=S)n1Cc1ccco1 | 1 (active)
75 | CC(/C=C/c1ccccc1)=N/NC(=O)c1cc([N+](=O)[O-])cc([N+](=O)[O-])c1 | 0
76 | C#CCSc1nnc(-c2cccc3ccccc23)o1 | 0
77 | S=c1[nH]nc(-c2ccco2)n1/N=C/c1ccc(Br)s1 | 0
78 | O=C(Nc1ccccc1C(=O)N/N=C/c1ccco1)c1ccccc1 | 0.5
79 | Cc1ccc(/C=N\NC(=O)c2cc([N+](=O)[O-])cc([N+](=O)[O-])c2)o1 | 0
80 | Fc1cc(F)c2nc(Nc3nc4c(F)cccc4s3)sc2c1 | 0.5
81 | c1cc2c(cc1C1=Nn3c(nnc3C3CCCCC3)SC1)OCO2 | 0
82 | O=C(NC(=S)Nc1ccc(N2CCCCC2)cc1)c1ccco1 | 1 (active)
83 | O=S(=O)(Nc1ccc2nc(C(F)(F)F)[nH]c2c1)c1ccccc1 | 1 (active)
84 | COc1ccc(C2c3ccc4ccccc4c3Oc3ncn(CCN4CCOCC4)c(=N)c32)cc1 (stereo not given) | -1 (active)
85 | CC(=O)/C(=N\Nc1ccc(Cl)cc1Cl)Sc1cccc2cccnc12 | 0
86 | Cc1nnc(NC(=O)CCSc2ccccc2)s1 | 0
87 | O=C1CN(C(=O)CSc2nc3cc(Cl)ccc3c(=O)n2Cc2ccccc2)c2ccccc2N1 | 1 (active)
88 | COCCn1c(=S)[nH]c2cc(C(=O)N3CCN(c4ccc(F)cc4)CC3)ccc2c1=O | 0

Row | SMILES | manual score
89 | COCCNC(=O)CCCCCn1c(=S)[nH]c2ccccc2c1=O | 0
90 | O=C(Nc1ccccc1N1CCCCC1)c1ccccc1F | 0
91 | O=c1c2cccnc2[nH]c(=S)n1CCCN1CCN(c2ccc(F)cc2)CC1 | 0
92 | CC(C)OC(=O)c1c(NS(=O)(=O)c2ccccc2)sc2c1CCCC2 | 1 (active)
93 | CC(=O)c1ccc(N2CCCC2)c(F)c1 | 0
94 | CC(C)c1nc(=S)n(-c2ccccc2)[nH]1 | 0
95 | COc1ccc2nc(NC(=S)N(C)C)sc2c1 | 1 (active)
96 | CCOc1cc(-c2noc(-c3cccnc3)n2)ccc1OC | 0
97 | COc1ccc(-c2ccnc3nc(Sc4ncc(C(F)(F)F)cc4Cl)nn23)cc1 | 0.5
98 | CC1(C)CC2CC(C)(CN2C(=S)NC(=O)c2ccccc2Cl)C1 (stereo not given) | 1 (active)
99 | Cc1ccc(SC(C)C(=O)Nc2ccc(S(=O)(=O)N3CCOCC3)cc2)cc1 (stereo not given) | 0
100 | Cc1ccc(N=C2CCCN2Cc2ccccc2)c(C#N)c1 | -1 (active)
101 | C/C(=N/NC(=O)c1cc(Cl)ccc1O)C12CC3CC(CC(C3)C1)C2 | 0
102 | CC(c1ccccc1)n1c(SCC(=O)N2CC(=O)Nc3ccccc32)nc2ccccc2c1=O (stereo not given) | 0
103 | CCCOC(=O)NC(CC)COC(=O)Nc1cccc(C)c1C (stereo not given) | 0
104 | Cc1onc(-c2ccccc2)c1C(=O)NNC(=S)NC(=O)c1ccc(Br)cc1 | 1 (active)
105 | CCCCCCn1c(=O)[nH]c2nc3cc(N)ccc3nc2c1=O | 3
106 | COc1ccc(S(=O)(=O)NCCC(=O)NC2CCCCCCC2)cc1 | 0
107 | CC1CCC/C(=N\NC(=O)COc2ccc(Cl)cc2Cl)C1 (stereo not given) | 1 (active)
108 | CC(C)N(CCn1c(=S)[nH]c2ccccc2c1=O)C(C)C | 0
109 | CN(CCC#N)C(=O)CSc1ncnc2sc(-c3ccccc3)cc12 | 0
110 | O=C(NC(NC(=S)Nc1ccc(Cl)cc1Cl)C(Cl)(Cl)Cl)c1cccc([N+](=O)[O-])c1 (stereo not given) | 1 (active)
